In PubChem BioAssay AID720597 (Broad Institute, 2013):
Measured potencies and affinities stand elsewhere.

These compounds were tested against NAD-dependent protein deacylase sirtuin-5, mitochondrial (Homo sapiens) (UniProt Q9NXA8) (assay: SIRT5 deacylase inhibitors, dose response, biochemical, fluorescence imaging, cherry-pick, set 6 (AID 720597;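 note: lower AMC signal can also come from blocking the trypsin step; 0% = median of neutral control wells and -100% = median of positive control wells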)). Details: Purified SirT5, succinyl-peptide-AMC/trypsin fluorescence; series mostly up to 15 µM; activity change, negative = inhibition: at the top concentration;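 active = fitted half-maximal dose no more than twice the top valid tested dose, for compounds that lower signal; inconclusive = fit invalid, or curve flat with activity between -70 and -30; inactive = potency past limit, curve flat within ±30, or signal increasing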.
NAD-dependent protein deacylase sirtuin-5, mitochondrial (Homo sapiens), sequence (Q9NXA8 whole entry, looked up): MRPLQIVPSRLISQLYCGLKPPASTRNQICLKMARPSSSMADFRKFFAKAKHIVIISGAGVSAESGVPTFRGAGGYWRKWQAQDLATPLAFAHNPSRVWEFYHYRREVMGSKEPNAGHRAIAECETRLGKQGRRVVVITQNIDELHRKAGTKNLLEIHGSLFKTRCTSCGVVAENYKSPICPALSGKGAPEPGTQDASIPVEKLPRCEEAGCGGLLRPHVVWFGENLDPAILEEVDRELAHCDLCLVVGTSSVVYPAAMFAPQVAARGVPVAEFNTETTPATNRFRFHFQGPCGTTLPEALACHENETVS

Activity change, negative = inhibition, inactive:
CC(=O)N1[C@H](CO)[C@H](c2ccc(-c3ccncc3)cc2)[C@@H]1CNC(=O)CC1CC1 -8.06%
O=C(Nc1ccc2c(c1)OCO2)N[C@H]1CC[C@H](CCNC(=O)C2CC2)O[C@@H]1CO 22.9%
C[C@@H]1CN([C@@H](C)CO)C(=O)c2cccc(NS(=O)(=O)c3cn(C)cn3)c2O[C@H]1CN(C)C(=O)Nc1cccc2ccccc12 -7.45%
Cc1ccc(S(=O)(=O)N(C)C[C@H]2OCCCC[C@H](C)Oc3ccc(NS(=O)(=O)c4ccc(Cl)cc4)cc3C(=O)N([C@H](C)CO)C[C@@H]2C)cc1 -9.84%
COc1ccc(NC(=O)N(C)C[C@@H]2Oc3ccc(NS(=O)(=O)c4ccc(F)cc4)cc3C(=O)N([C@H](C)CO)C[C@@H]2C)cc1 15%
COc1ccccc1-c1ccc2n(c1=O)C[C@@H]1[C@@H](CO)[C@H](C(=O)N3CCCCC3)[C@H]2N1CC1CC1 20.6%
Cc1noc(C)c1NC(=O)Nc1cccc2c1O[C@@H](CN(C)Cc1ccc(Oc3ccccc3)cc1)[C@@H](C)CN([C@@H](C)CO)C2=O 10.8%
COc1cccc(NC(=O)N2CC(=O)N3[C@H](C2)[C@@H](c2ccc(C#CCC4CCCC4)cc2)[C@@H]3CO)c1 34.8%
C[C@@H]1CN([C@H](C)CO)C(=O)c2cc(-c3ccc(F)cc3)cnc2O[C@H]1CN(C)C(=O)Cc1ccccn1 -17.1%
CC(C)CC#Cc1ccc2c(c1)O[C@@H](CN(C)C(=O)C1CCCCC1)[C@@H](C)CN([C@H](C)CO)S2(=O)=O -8.59%
O=C(C[C@@H]1C[C@H]2c3cc(NC(=O)Nc4ccc(C(F)(F)F)cc4)ccc3O[C@H]2[C@H](CO)O1)NCc1ccc2c(c1)OCO2 -16.5%
